Among the data in ChEMBL document CHEMBL1961873, “Compounds: GSK PKIS; Assays: Nanosyn kinase panel” (2012) are inhibition values, retold here.

A word on the inhibition: it is the change of the read-out against control, counted positive when it falls.

Test [1] addresses Tyrosine-protein kinase SYK (Homo sapiens) (UniProt P43405). The settings on record: at 1 µM.
Test [2] addresses T1, Tyrosine-protein kinase Tec (Homo sapiens) (UniProt P42680).
T1 sequence (whole entry): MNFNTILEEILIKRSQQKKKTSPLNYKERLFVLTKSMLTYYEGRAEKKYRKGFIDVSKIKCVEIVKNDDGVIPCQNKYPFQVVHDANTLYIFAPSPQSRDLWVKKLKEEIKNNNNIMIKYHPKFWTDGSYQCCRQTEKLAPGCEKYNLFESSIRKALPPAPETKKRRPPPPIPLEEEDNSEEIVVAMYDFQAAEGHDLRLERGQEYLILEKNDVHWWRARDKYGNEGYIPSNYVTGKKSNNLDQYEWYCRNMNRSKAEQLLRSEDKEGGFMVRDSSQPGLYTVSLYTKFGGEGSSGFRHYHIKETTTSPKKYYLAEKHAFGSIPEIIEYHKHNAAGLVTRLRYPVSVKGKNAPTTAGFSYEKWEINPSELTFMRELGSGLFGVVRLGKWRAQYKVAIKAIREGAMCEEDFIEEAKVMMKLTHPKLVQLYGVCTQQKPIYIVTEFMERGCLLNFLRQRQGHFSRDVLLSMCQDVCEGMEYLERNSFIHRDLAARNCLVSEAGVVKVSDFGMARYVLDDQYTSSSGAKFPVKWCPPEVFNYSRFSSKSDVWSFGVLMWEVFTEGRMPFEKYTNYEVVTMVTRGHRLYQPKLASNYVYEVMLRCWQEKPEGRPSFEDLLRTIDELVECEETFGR
The settings on record: at 0.1 µM.

Test [3] deals with T1, Tyrosine-protein kinase Tec (Homo sapiens). Particulars: at 1 µM.
The target of test [4] is Angiopoietin-1 receptor (Homo sapiens) (UniProt Q02763). The settings on record: at 0.1 µM.
Test [5] has the same target. Particulars: at 1 µM.
Test [6] deals with T2, Non-receptor tyrosine-protein kinase TNK1 (Homo sapiens) (UniProt Q13470).
T2 sequence (whole entry): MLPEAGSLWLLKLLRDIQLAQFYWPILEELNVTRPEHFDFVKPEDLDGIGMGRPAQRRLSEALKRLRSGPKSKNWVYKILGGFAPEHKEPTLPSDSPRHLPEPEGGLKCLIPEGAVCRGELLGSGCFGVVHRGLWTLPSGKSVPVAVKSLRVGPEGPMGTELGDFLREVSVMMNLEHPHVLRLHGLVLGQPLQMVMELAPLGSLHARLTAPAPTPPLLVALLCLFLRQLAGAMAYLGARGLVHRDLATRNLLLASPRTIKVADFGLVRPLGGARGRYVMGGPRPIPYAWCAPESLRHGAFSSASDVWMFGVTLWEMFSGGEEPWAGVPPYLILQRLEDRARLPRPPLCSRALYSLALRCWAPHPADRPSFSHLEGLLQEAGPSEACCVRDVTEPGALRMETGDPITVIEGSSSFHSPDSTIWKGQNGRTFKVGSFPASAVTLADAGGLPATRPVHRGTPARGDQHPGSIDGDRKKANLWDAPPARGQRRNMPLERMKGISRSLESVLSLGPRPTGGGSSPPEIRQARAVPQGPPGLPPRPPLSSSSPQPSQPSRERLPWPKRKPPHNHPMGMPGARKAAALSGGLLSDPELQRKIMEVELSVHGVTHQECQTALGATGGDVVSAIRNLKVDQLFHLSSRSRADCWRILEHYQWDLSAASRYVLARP
Particulars: at 0.1 µM.

The target in test [7] is T2, Non-receptor tyrosine-protein kinase TNK1 (Homo sapiens). Particulars: at 1 µM.
Test [8] deals with Activated CDC42 kinase 1 (Homo sapiens) (UniProt Q07912). Particulars: at 0.1 µM.
Test [9] has the same target. The settings on record: at 1 µM.
Test [10] has as its target High affinity nerve growth factor receptor (Homo sapiens) (UniProt P04629). The settings on record: at 0.1 µM.
The target is the same in test [11]. The settings on record: at 1 µM.
The target of test [12] is BDNF/NT-3 growth factors receptor (Homo sapiens) (UniProt Q16620). Particulars: at 0.1 µM.
For test [13] the target is unchanged. The settings on record: at 1 µM.
Test [14] addresses NT-3 growth factor receptor (Homo sapiens) (UniProt Q16288). The settings on record: at 0.1 µM.
Test [15] shares this target. Particulars: at 1 µM.
For test [16], the target named is T3, Tyrosine-protein kinase TXK (Homo sapiens) (UniProt P42681).
T3 sequence (whole entry): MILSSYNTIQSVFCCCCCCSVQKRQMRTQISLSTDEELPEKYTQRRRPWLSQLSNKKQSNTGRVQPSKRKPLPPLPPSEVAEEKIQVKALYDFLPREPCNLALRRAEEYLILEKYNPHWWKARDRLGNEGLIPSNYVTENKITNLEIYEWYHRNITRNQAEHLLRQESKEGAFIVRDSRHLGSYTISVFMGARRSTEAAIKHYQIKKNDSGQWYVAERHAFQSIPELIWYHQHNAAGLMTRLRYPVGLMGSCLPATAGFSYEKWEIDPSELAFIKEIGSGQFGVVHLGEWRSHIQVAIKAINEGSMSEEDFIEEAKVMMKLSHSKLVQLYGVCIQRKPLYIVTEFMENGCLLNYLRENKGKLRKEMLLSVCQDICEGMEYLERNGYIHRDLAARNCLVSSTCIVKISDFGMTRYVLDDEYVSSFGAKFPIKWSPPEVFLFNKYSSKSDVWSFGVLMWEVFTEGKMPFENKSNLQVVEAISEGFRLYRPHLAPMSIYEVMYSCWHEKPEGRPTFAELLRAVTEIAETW
Particulars: at 0.1 µM.

For test [17], the target named is T3, Tyrosine-protein kinase TXK (Homo sapiens). Particulars: at 1 µM.
For test [18], the target named is Non-receptor tyrosine-protein kinase TYK2 (Homo sapiens) (UniProt P29597). The settings on record: at 0.1 µM.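 Note: each value is a mean of the inhibition readings.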
The target in test [19] is T4, Dual specificity protein kinase TTK (Homo sapiens) (UniProt P33981).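 Note: reported figures are mean TTK inhibition at 1 µM.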
T4 sequence (whole entry): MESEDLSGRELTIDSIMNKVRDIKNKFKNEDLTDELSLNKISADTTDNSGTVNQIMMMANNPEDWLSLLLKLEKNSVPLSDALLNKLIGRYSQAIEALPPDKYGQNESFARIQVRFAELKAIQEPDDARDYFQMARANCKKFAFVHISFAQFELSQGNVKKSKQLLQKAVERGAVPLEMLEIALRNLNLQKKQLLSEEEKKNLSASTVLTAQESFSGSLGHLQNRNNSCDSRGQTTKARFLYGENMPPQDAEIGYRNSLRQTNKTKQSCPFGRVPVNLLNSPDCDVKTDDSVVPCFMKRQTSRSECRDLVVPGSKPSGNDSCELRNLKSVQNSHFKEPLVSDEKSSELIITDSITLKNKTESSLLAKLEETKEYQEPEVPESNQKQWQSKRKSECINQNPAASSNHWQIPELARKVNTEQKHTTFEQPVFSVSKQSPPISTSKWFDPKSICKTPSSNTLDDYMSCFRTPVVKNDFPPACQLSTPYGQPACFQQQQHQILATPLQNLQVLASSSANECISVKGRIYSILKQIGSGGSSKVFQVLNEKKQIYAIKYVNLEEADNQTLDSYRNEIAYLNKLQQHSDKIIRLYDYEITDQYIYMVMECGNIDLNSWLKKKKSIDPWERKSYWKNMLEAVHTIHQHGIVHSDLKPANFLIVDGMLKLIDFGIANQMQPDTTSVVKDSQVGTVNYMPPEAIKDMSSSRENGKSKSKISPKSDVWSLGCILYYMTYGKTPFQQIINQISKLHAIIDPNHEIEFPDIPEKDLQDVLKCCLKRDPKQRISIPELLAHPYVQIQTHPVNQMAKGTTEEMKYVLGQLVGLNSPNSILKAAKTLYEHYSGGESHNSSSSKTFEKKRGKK
The settings on record: at 1 µM.

For test [20], the target named is T5, Aurora kinase A (Homo sapiens) (UniProt O14965).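 Note: each reported value is a mean percent inhibition of Aurora-A.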
T5 sequence (whole entry): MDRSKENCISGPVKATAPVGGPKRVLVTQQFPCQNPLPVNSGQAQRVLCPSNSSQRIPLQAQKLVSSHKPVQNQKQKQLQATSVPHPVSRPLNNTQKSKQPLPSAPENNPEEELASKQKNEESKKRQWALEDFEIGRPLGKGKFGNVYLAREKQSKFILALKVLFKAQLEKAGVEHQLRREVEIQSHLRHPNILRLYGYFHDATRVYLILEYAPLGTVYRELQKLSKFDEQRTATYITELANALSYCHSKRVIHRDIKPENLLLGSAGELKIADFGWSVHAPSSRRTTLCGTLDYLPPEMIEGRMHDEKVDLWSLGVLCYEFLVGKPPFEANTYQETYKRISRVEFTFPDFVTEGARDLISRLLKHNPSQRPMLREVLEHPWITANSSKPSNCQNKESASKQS
The settings on record: at 0.1 µM.

Chain of Non-receptor tyrosine-protein kinase TYK2 (Homo sapiens) (P29597 whole entry): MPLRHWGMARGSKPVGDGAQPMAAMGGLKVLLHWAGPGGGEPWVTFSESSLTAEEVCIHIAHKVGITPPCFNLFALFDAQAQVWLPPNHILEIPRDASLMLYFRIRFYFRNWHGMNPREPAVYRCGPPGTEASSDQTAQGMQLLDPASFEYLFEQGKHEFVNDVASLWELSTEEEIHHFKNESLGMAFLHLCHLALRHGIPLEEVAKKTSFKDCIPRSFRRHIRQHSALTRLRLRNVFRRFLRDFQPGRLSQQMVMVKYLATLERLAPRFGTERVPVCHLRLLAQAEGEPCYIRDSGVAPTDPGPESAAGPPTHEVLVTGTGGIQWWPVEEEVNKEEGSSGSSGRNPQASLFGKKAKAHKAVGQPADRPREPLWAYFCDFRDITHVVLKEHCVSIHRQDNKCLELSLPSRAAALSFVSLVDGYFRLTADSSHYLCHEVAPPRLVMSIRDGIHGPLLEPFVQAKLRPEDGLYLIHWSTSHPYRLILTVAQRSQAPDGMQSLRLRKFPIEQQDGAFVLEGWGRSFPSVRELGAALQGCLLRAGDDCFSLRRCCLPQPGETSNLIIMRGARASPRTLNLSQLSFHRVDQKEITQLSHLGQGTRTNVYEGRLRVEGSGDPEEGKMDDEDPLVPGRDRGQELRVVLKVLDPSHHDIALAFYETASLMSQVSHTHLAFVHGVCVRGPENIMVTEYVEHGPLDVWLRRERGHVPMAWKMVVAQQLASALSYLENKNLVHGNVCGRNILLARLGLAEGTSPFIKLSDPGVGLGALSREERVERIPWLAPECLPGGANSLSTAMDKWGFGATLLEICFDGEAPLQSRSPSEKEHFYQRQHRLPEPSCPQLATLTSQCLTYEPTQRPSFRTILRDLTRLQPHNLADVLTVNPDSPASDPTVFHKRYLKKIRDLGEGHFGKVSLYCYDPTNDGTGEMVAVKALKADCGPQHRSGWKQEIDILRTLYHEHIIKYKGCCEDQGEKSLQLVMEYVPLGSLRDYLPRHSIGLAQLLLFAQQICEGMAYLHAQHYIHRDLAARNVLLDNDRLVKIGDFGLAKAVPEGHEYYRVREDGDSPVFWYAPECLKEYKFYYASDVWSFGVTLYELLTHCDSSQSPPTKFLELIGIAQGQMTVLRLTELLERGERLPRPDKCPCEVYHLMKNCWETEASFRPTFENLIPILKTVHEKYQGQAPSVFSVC
Chain of NT-3 growth factor receptor (Homo sapiens) (Q16288 32-839 limits assumed): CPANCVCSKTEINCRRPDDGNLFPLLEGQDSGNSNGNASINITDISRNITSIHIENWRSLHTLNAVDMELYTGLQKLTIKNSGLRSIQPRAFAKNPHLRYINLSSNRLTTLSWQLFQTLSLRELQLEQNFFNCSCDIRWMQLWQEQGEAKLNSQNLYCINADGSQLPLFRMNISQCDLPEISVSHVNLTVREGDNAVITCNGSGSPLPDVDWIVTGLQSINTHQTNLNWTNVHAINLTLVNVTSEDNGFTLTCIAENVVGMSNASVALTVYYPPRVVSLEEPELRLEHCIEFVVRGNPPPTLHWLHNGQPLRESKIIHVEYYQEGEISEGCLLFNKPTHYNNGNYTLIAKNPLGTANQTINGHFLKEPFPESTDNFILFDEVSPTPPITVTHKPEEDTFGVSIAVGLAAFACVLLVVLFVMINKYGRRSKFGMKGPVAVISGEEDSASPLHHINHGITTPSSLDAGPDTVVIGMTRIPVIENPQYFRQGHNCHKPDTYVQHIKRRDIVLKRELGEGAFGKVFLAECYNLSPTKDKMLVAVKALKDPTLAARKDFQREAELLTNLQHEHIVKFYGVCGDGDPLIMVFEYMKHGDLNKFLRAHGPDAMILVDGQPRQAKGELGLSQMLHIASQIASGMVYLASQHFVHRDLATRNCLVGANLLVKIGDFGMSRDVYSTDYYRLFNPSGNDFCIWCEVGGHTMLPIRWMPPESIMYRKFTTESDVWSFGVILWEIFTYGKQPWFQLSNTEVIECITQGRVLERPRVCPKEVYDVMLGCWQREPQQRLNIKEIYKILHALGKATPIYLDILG
Chain of High affinity nerve growth factor receptor (Homo sapiens) (P04629 33-796 limits assumed): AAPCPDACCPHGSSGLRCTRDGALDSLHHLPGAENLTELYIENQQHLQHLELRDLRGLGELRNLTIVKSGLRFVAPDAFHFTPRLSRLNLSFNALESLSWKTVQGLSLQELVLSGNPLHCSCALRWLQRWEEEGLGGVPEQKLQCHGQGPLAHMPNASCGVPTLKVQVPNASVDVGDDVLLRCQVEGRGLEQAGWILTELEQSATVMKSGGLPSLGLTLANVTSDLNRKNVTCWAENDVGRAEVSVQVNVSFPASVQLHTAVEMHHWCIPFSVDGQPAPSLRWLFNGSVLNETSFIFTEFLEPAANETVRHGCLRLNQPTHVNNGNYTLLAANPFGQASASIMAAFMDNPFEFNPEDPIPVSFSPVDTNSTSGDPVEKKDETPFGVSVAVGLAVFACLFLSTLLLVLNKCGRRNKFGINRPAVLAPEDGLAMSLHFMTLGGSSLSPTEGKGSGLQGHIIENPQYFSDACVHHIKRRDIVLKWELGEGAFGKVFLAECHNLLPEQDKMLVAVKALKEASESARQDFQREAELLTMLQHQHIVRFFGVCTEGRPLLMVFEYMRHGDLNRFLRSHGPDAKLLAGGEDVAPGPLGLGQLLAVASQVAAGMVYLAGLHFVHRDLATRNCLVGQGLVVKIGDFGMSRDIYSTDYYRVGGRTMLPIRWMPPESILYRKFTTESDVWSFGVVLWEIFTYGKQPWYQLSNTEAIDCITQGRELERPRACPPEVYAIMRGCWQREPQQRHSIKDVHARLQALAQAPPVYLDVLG
Chain of Activated CDC42 kinase 1 (Homo sapiens) (Q07912 whole entry, looked up): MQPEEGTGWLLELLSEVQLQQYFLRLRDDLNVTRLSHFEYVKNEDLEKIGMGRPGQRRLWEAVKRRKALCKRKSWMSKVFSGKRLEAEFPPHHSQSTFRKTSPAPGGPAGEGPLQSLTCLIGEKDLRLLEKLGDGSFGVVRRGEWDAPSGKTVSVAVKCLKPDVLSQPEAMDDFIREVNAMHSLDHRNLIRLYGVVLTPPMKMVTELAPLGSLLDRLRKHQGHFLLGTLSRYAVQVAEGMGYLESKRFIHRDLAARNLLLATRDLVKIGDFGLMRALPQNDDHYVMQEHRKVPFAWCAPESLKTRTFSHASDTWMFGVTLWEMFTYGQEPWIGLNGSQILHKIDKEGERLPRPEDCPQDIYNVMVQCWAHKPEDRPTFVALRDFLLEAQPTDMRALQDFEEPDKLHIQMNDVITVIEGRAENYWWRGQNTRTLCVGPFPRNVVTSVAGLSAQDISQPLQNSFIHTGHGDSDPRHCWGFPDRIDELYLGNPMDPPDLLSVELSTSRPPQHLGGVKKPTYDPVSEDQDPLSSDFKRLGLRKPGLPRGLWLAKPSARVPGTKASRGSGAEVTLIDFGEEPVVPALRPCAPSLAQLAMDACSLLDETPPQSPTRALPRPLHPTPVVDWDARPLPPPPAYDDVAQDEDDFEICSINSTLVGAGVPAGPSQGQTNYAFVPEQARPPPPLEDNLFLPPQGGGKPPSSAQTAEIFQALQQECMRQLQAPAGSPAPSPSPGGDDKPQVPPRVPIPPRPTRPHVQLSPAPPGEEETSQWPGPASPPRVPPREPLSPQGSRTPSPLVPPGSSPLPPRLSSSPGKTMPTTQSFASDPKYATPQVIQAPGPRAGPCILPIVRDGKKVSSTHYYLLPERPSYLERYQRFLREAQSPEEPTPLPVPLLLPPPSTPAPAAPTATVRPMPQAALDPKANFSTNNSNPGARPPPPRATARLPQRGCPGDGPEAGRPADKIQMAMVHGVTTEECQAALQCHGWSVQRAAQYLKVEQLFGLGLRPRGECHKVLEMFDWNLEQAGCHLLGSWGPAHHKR
Chain of BDNF/NT-3 growth factors receptor (Homo sapiens) (Q16620 32-822 limits assumed): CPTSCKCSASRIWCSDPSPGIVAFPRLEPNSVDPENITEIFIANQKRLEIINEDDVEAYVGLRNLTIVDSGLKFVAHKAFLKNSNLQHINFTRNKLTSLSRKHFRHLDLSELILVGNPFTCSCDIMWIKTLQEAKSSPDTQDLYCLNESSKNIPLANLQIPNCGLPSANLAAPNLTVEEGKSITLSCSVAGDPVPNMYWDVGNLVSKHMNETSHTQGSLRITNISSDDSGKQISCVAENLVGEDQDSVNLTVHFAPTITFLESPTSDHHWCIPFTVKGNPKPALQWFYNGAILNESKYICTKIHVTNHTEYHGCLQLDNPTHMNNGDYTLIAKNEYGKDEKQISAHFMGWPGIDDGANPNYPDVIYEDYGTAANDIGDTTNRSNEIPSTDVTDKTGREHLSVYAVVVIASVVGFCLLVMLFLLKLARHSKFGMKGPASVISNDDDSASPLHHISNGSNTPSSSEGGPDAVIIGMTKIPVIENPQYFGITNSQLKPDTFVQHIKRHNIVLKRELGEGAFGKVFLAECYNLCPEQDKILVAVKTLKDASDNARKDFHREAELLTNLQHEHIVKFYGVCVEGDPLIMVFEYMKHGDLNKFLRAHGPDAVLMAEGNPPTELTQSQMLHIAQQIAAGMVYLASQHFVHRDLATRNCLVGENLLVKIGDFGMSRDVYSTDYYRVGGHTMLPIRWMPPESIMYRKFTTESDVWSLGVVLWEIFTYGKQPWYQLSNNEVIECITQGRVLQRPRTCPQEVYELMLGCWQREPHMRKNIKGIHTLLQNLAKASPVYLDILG

In the case of `NC(=O)c1cc(-c2ccc(F)cc2)cc(-c2ccncc2)c1N`, the inhibition in [1] amounted to 1.28%; in [2], 2.88%; in [3], 5.71%; in [4], 4.39%; in [5], 3.08%; in [6], 3.42%. Besides, the inhibition is 7.48% in test [7]; 0.31% in test [8]; -0.36% in test [9]; 2.33% in [10]; -0.4% in test [11]; 3.69% in test [12]. In addition, the inhibition was 3.15% in test [13]; 3.87% in test [14]; 2.92% in [15]; 3.85% in test [16]; 12.4% in test [17]; -2.58% in test [18]. The values for the inhibition in test [19] and in test [20] were 11.4% and 3.42%, respectively.

For the molecule `FC(F)(F)c1cccc(Nc2nccc(-c3cnn4nc(-c5ccccc5)ccc34)n2)c1`, the inhibition in test [1] is -6.97%; in [2] it was -0.76%; in test [3], 4.7%; in test [4] it was 0.12%; in [5], 4.87%; in [6], 1.51%. The inhibition in [7] was 8.59%; in test [8], 0.76%; in [9], 1.15%; in [10], -0.16%; in [11] it was -0.33%; in test [12] it was 0.37%. For the same molecule, the inhibition was 3.54% in test [13]; -0.78% in [14]; 3.9% in test [15]; -1.01% in test [16]; 5.95% in [17]; -2.57% in [18]. In addition, the values for the inhibition in test [19] and in [20] were 6.07% and 0.08%, respectively.

Take `CS(=O)(=O)CCNCc1ccc(-c2ccc3ncnc(Nc4ccc(OCc5ccccc5)c(Br)c4)c3c2)o1`: the inhibition was -5.01% in test [1]; -2.31% in test [2]; 1.49% in test [3]; 0.77% in [4]; 4.68% in test [5]; 0.59% in test [6]. Also, the inhibition in test [7] was 14.6%; in [8], -0.17%; in [9], 1.61%; in test [10] it was 1.4%; in test [11], 0.51%; in test [12] it was 3%. In addition, the inhibition was 4.04% in test [13]; 2% in test [14]; 1.45% in [15]; -5.68% in test [16]; 2.31% in test [17]; -5.11% in test [18]. Moreover, the inhibition in [19] is 10.2%; in test [20], -1.23%.
